# Tests used:
# Experiment in all cases: growth inhibition (% activity, log2 RLU normalised to DMSO / staurosporine); higher = more growth inhibition
# Conditions in all cases: 33 µM
# [1] = tested on: DIPGX29 (H3.3 K27M diffuse intrinsic pontine glioma line)
# In short: (§1)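 Approved drugs were tested in triplicate at a single final concentration of about 33 μM for 7 days at 37 °C, 5% CO2, on pHGG cell lines and H9-derived neural stem cells. Readout was CellTiter-Glo luminescence, log2-transformed and scaled per plate to % activity between solvent and positive control wells. The median over replicates gives the growth-inhibition value.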
# [2] = tested on: DIPGX37 (H3.3 K27M diffuse intrinsic pontine glioma line)
# In short: as §1
# [3] = tested on: DIPGX7 (H3.3 K27M diffuse intrinsic pontine glioma line)
# In short: as §1
# [4] = tested on: DIPGX9 (diffuse intrinsic pontine glioma line)
# In short: as §1
# [5] = tested on: HGGX39 (paediatric high-grade glioma line)
# In short: as §1
# [6] = tested on: HGGX6 (H3.3 G34R paediatric high-grade glioma line)
# In short: as §1
# [7] = tested on: HNSC
# In short: as §1
# [8] = tested on: SUDIPGIV (diffuse intrinsic pontine glioma line)
# In short: as §1
# [9] = tested on: SUDIPGVI (diffuse intrinsic pontine glioma line)
# In short: as §1
# [10] = tested on: SUDIPGXIII (diffuse intrinsic pontine glioma line)
# In short: as §1
Structure (SMILES),growth inhibition [1],growth inhibition [2],growth inhibition [3],growth inhibition [4],growth inhibition [5],growth inhibition [6],growth inhibition [7],growth inhibition [8],growth inhibition [9],growth inhibition [10]
[O-]n1ccccc1=S.[O-]n1ccccc1=S.[Zn+2],61.5%,60.4%,56.6%,56.4%,20.2%,59.7%,58.4%,48.4%,59.2%,59.7%
CC(C)[C@H](N)C(=O)OCC(CO)OCn1cnc2c(=O)[nH]c(N)nc21 (stereo not given in full),-0.214%,1.96%,-0.125%,0.141%,0.816%,-2.7%,0.0503%,0.2%,-2.51%,1.45%
CC(C)C[C@H](NC(=O)[C@H](Cc1ccccc1)NC(=O)c1cnccn1)B(O)O,53.3%,60.7%,60%,59.1%,58.5%,60.1%,64.2%,59.3%,56.3%,69.9%
CC(CN(C)C)CN1c2ccccc2CCc2ccccc21 (stereo not given),-1.45%,-0.198%,-0.333%,-0.216%,4.41%,-2.56%,3.02%,1.48%,0.808%,-0.414%
N=C(N)NC(=N)NCCc1ccccc1,2.55%,2.09%,2.16%,3.4%,3.43%,1.66%,13%,3.22%,7.27%,2.1%
Nc1nc(=O)[nH]cc1F,1.91%,1.71%,2.65%,3.09%,1.88%,1.43%,1.22%,0.252%,2.66%,-3.23%
Cc1ncc([N+](=O)[O-])n1CC(O)CCl (stereo not given),1.6%,-0.696%,3.64%,1.89%,2.83%,1.22%,6.21%,1.59%,4.35%,0.346%
CCCc1cc(C(N)=S)ccn1,-2.06%,-0.994%,-2.65%,-1.15%,-0.973%,0.551%,-2.9%,-2.46%,-0.254%,0.671%
O=C(CCCCCCC(=O)Nc1ccccc1)NO,46.8%,23.9%,51.7%,49.5%,18.5%,33.7%,70.6%,44.9%,38.5%,28%
C[C@]12CCC(=O)C=C1CC[C@@H]1[C@@H]2[C@@H](O)C[C@@]2(C)[C@H]1CC[C@]2(O)C(=O)CO,1.76%,3.35%,0.297%,4.32%,3.81%,2.56%,-1.17%,-0.15%,3.46%,0.475%
Cc1cc(C)nc(NS(=O)(=O)c2ccc(N)cc2)n1,-2.92%,0.0741%,-1.22%,-1.22%,-1.68%,-2.24%,4.45%,-1.47%,-1.67%,0.778%
CCCCCCCCCCCCCCCCCCCCCCO,0.193%,0.0924%,-0.407%,0.0399%,-0.179%,0.445%,1.03%,-1.18%,1.92%,1.68%
CC(=O)OCC(=O)[C@@]12N=C(C)O[C@@H]1C[C@H]1[C@@H]3CCC4=CC(=O)C=C[C@]4(C)[C@H]3[C@@H](O)C[C@@]12C,2.06%,0.767%,0.297%,4.71%,3.17%,0.221%,1.26%,-3.7%,-1.31%,-1.39%
CCCCOc1ccc(CC(=O)NO)cc1,4.76%,1.97%,54.5%,3.15%,12.5%,12.9%,17.1%,3.36%,-3.3%,-0.824%
COc1ccc(CC(C)NCC(O)c2ccc(O)c(NC=O)c2)cc1 (stereo not given),-0.234%,-0.809%,0.814%,0.302%,3.66%,0.0101%,6.49%,0.93%,1.33%,-1.79%
CCC(CC)[C@H](NC(C)=O)[C@@H]1[C@H](O)[C@@H](C(=O)O)C[C@H]1NC(=N)N,-0.417%,-0.255%,-0.771%,-0.84%,-1.05%,-1.09%,-1.8%,-0.387%,-0.749%,2.27%
Nc1ccc(/N=N/c2ccccc2)c(N)n1,-3.96%,-2.54%,0.481%,-3.38%,-1.17%,-3.08%,9.5%,-2.91%,-4.45%,1.45%
O=c1ccn([C@@H]2O[C@H](CO)[C@@H](O)[C@H]2O)c(=O)[nH]1,-0.716%,-1.37%,1.57%,-0.704%,0.73%,-4.51%,17.6%,-1.57%,-0.357%,-2.42%

# — the supplement of paper PMC8253809
